PI5P4K alpha inh: qHTS for Inhibitors of phosphatidylinositol 5-phosphate 4-kinase (PI5P4K); Phosphatidylinositol 5-phosphate 4-kinase type-2 alpha (Homo sapiens), P48426; PI5P4Kalpha enzyme, ADP-Glo luminescence, 60 min; active compounds read low; max response, %; 330,000 tested, 1.2% active; active = max response of -50% or lower; inconclusive = between -30% and -50%; inactive = -30% or higher; also: value at the top dose of about 77 µM
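qHTS, 1536-well: enzyme/substrate mix, compound by pin tool, 5 microM ATP final; RT 60 min; ADP-Glo reagents 1 (45 min) then 2 (30 min); luminescence.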
Pol kappa inh-1: qHTS for Inhibitors of Polymerase Kappa | Potency, µM (titrated, usually from 107 µM), usual class: inhibitors | DNA polymerase kappa (Homo sapiens), Q9UBT6 | 400,000 tested, 0.53% active | purified Pol kappa, fluorescent DNA synthesis assay, 10 min | AID 588579, 2011
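Activity was followed as the change in fluorescence between reads at 0 and 10 min after starting the reaction with 50 nM substrate. Beforehand, 10 nM polymerase had been preincubated with compound for 15 min at room temperature.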
Pol eta inh-1: qHTS for Inhibitors of Polymerase Eta; Potency, µM (series often up to 114 µM), most hits filed as inhibitors; 390,000 tested, 1.2% active; DNA polymerase eta (Homo sapiens), Q9Y253; recombinant Pol eta, fluorescent DNA replication assay
Target sequence (Q9Y253 whole entry, looked up): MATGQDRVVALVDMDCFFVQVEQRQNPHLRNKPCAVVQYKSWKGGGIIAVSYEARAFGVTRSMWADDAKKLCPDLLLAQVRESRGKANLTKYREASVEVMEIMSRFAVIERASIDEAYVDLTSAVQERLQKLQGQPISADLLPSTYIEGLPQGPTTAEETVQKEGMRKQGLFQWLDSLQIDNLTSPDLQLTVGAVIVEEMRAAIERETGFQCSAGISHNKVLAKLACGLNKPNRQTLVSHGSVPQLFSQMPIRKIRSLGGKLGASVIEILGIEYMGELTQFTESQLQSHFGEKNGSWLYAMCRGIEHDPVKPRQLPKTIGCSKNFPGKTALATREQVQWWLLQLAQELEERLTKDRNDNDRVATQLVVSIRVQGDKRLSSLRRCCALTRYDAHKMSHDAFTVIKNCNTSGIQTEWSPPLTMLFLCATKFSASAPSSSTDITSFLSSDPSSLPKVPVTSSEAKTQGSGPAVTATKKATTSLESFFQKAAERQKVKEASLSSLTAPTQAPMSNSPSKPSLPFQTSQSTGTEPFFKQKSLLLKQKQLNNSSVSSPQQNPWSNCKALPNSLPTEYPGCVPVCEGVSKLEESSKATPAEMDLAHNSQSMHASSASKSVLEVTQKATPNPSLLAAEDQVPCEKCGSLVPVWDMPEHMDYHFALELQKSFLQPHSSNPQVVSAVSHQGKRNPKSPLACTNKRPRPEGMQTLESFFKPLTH
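Pol eta (10 nM) was preincubated with compounds for 15 min at room temperature, after which fluorescent replication substrate (50 nM final) was added to start the reaction. Fluorescence was read kinetically at 0 and 10 min.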
PI4K2A block: qHTS for small molecular inhibitors of PI4K2A. Phosphatidylinositol 4-kinase type 2-alpha (Homo sapiens), Q9BTU6. purified PI4K2A, ADP-Glo luminescence, 1 h; active compounds read low. activity change, negative = inhibition, % at 76.9 µM. 420,000 tested, 0.13% active; in the data active = activity change below about -50%; inconclusive = mostly about -30% to -49%
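PI4K2A activity was measured by ADP-Glo luminescence: enzyme (4 ug/mL stock) and phosphatidylinositol (1.2 mM stock) in Tris pH 7.5/MgCl2/EGTA/Triton X-100 buffer were reacted with ATP (300 microM stock) for one hour at ambient temperature.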
POLI inh: qHTS for Inhibitors of Polymerase Iota; 390,000 tested, 1% active; Pol iota fluorescent replication assay, 10 min; DNA polymerase iota (Homo sapiens), Q9UNA4; Potency, µM (top dose mostly 115 µM), actives largely listed as inhibitors
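Pol iota at 10 nM preincubated 15 min with compounds at room temperature; reaction started with fluorescent substrate, 50 nM final. Fluorescence read kinetically at 0 and 10 min; buffer-only wells as negative control.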
Pol beta inh: qHTS Assay for Inhibitors of DNA Polymerase Beta | P06746 | Pol beta primer extension/strand displacement, fluorescence kinetic | Potency, µM (doses to about 114 µM), usual class: inhibitors | 340,000 tested, 1.3% active
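Human Pol beta at 10 nM; strand-displacement substrate 50 nM final. Compound exposure 15 min at room temperature before start, reaction 10 min at room temperature.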
Pol iota confirm: qHTS for Inhibitors of Polymerase Iota: Confirmatory Assay for Cherry-picked Compounds; shares compounds with Pol kappa inh-1; Pol iota primer extension, TAMRA/BHQ fluorescence; Potency, µM, usual class: inhibitors; 1,500 tested, 77% active
GALK confirm: Confirmation Assay for Inhibitors of Human Galactokinase (GALK); shares compounds with Pol eta inh-1; purified GALK, Kinase-Glo ATP depletion luminescence; Potency, µM (highest dose often 115 µM), most hits filed as inhibitors; 150 tested, 70% active; AID 2015, 2009
Redox cycling: Confirmatory Assay for Inhibitors of Human Galactokinase (GALK): Phenol-HRP redox assay counterscreen. shares compounds with Pol eta inh-1. Phenol red-HRP H2O2 redox cycling, absorbance 600 nm. Potency, µM (doses to about 115 µM), most hits filed as inhibitors. 150 tested, 40% active
HEK293 tox: Secondary Assay for Inhibitors of Human Galactokinase (GALK): HEK-293 Cell Viability Assay. HEK-293 viability, ATP luminescence (CellTiter-Glo), 24/48 h. shares compounds with Pol eta inh-1. 170 tested, 10% active. AID 2547, 2010. Potency, µM (highest dose often 46.1 µM), actives largely listed as inhibitors
Pol kappa inh-2: qHTS for Inhibitors of Polymerase Kappa: Confirmatory Assay for Cherry-picked Compounds; Potency, µM, usual class: inhibitors; purified Pol-kappa, fluorescent strand-displacement substrate; shares compounds with Pol eta inh-1; 920 tested, 76% active
Pol eta inh-2: qHTS for Inhibitors of Polymerase Eta: Confirmatory Assay for Cherry-picked Compounds. Pol eta primer extension, TAMRA/BHQ fluorescence, 10 min. shares compounds with Pol eta inh-1. Potency, µM, actives largely listed as inhibitors. 2,600 tested, 64% active
Each line names hits and unclear results; the compound was inactive in the other large screens (follow-up assays come after a bar, where shown). Sampled rows, rich in hits. Any-hit rate of the full collection: about 2.8%. Unless noted, calls follow the shape of the dose curve; as a rule, active = well fitted curve in the direction sought with a large enough effect; inconclusive = small, poorly fitted or top-dose-only effect, or another doubt; inactive = no such curve, though single readings can be large; an effect the other way counts as inactive or inconclusive.

O=[N+]([O-])c1cc(/C=N/Nc2nc3ccccc3[nH]2)c(O)cc1O	PI5P4K alpha inh -73.3, Pol kappa inh-1 39.8µM, Pol eta inh-1 4.47µM, POLI inh 44.7µM, Pol beta inh 20µM | Pol iota confirm inconclusive | Pol eta inh-2 inconclusive
CCOc1cc(/C=C2\C(=N)N3N=C(S(C)(=O)=O)SC3=NC2=O)ccc1OCCOc1cccc(OC)c1	PI5P4K alpha inh -80, Pol eta inh-1 28µM, POLI inh inconclusive, Pol beta inh inconclusive | Pol iota confirm inconclusive | Pol kappa inh-2 75 | Pol eta inh-2 85
O=C(COC(=O)c1cncc(Br)c1)NCc1ccco1	Pol kappa inh-1 79.4µM, Pol eta inh-1 10µM, POLI inh inconclusive, Pol beta inh 22.4µM | Pol iota confirm 23.8 | Pol kappa inh-2 23.8 | Pol eta inh-2 inconclusive
O=C1c2ccccc2C(=O)C12OC2c1cccc2ccccc12 (stereo not drawn)	Pol eta inh-1 20µM, PI4K2A block inconclusive, POLI inh 3.5µM | Pol iota confirm inconclusive | GALK confirm 17µM | Redox cycling 13µM | HEK293 tox inactive | Pol eta inh-2 38
O=[N+]([O-])c1cccc(-c2nc3ccc([N+](=O)[O-])cc3[nH]2)c1	PI5P4K alpha inh inconclusive, Pol eta inh-1 inconclusive
CN(CCC#N)C(=O)COC(=O)c1c2c(nc3ccccc13)/C(=C\c1ccco1)CC2	PI5P4K alpha inh inconclusive, Pol kappa inh-1 22µM, Pol eta inh-1 11µM, PI4K2A block -52, POLI inh 4µM (no result: Pol beta inh) | Pol iota confirm 17 | Pol eta inh-2 34
COc1ccc2[nH]c(CCc3nc4c(OC)c(OC)ccc4[nH]3)nc2c1OC	none (no result: PI5P4K alpha inh, Pol eta inh-1, PI4K2A block, Pol beta inh)
O=C(NCc1cccc(CNC(=O)C(=O)NCc2ccco2)c1)C(=O)NCc1ccco1	PI5P4K alpha inh -52.9, Pol eta inh-1 28.2µM, PI4K2A block inconclusive, POLI inh inconclusive, Pol beta inh 22.4µM | Pol iota confirm 67 | Pol kappa inh-2 inconclusive | Pol eta inh-2 75.7
C[n+]1cccc2c(Br)ccc([O-])c21	Pol eta inh-1 20µM, PI4K2A block -61, POLI inh inconclusive, Pol beta inh 28µM | Pol iota confirm 19 | GALK confirm 47µM | Redox cycling 21µM | HEK293 tox inactive | Pol eta inh-2 24
O=C(NNc1ccc([N+](=O)[O-])cc1)c1ccccc1Cl	none
Cc1ccnc2nc(C(=O)Nc3nc(-c4ccccn4)cs3)nn12	PI5P4K alpha inh inconclusive, Pol kappa inh-1 inconclusive, Pol eta inh-1 79µM, POLI inh 50µM, Pol beta inh 11µM | Pol iota confirm 67 | Pol eta inh-2 85
COc1cc(O)cc(/C=C/c2ccccc2)c1	none (no result: Pol beta inh)
COc1ccc(CNC(=O)C2Cc3ccccc3CN2C(=O)c2ccco2)cc1 (stereo not drawn)	Pol beta inh inconclusive
CCN(C(=O)C(C)N1C(=O)/C(=C/c2ccco2)SC1=S)C1CCS(=O)(=O)C1 (stereo not drawn)	PI5P4K alpha inh -68, Pol kappa inh-1 28µM, Pol eta inh-1 16µM, PI4K2A block inconclusive, POLI inh 22µM, Pol beta inh 11µM | Pol iota confirm 42 | Pol eta inh-2 27
O=C(COC(=O)c1cccs1)NCc1ccco1	PI5P4K alpha inh inconclusive, Pol kappa inh-1 inconclusive, Pol eta inh-1 14.1µM, POLI inh 20µM, Pol beta inh 20µM | Pol iota confirm 75.2 | Pol eta inh-2 84.9
COc1ccc(OC)c(-n2c3c(cc(-c4nc(-c5ccc(Cl)cc5)cs4)c2=O)C(=O)CC(C)(C)C3)c1	none (no result: PI5P4K alpha inh)
Cc1ccc(OCC(=O)c2c(N)n(C)c(=O)n(C)c2=O)c([N+](=O)[O-])n1	PI5P4K alpha inh -50, Pol kappa inh-1 35µM, Pol eta inh-1 11µM, POLI inh 10µM (no result: Pol beta inh) | Pol iota confirm 34 | Pol kappa inh-2 11 | Pol eta inh-2 30
Nc1ccc2c(S(=O)(=O)O)cccc2c1S(=O)(=O)O	POLI inh inconclusive (no result: Pol beta inh)
O=C(CSc1n[nH]c(=O)[nH]c1=O)Nc1cccc(S(=O)(=O)N2CCOCC2)c1	none
CC1CCc2c(sc(NC(=O)CCCOc3ccc(C(C)(C)C)cc3)c2C(N)=O)C1 (stereo not drawn)	none (no result: PI5P4K alpha inh)
COc1ccc(/C=N\Nc2ccccn2)c(OC)c1	none
O=C1C=C(N2CCOCC2)c2ccccc2C1=O	Pol eta inh-1 5.6µM, PI4K2A block -75, POLI inh 1.8µM | Pol iota confirm 17 | GALK confirm 8.4µM | Redox cycling 4.7µM | HEK293 tox 14µM | Pol eta inh-2 7.6
COC(=O)CCCCC(CCSS/C(CCO)=C(\C)N(C=O)Cc1cnc(C)nc1N)SC(C)=O (stereo not drawn)	none (no result: PI5P4K alpha inh, Pol kappa inh-1, Pol eta inh-1, POLI inh, Pol beta inh)
O=C(NCCc1ccccc1)c1ccc2c(c1)nc1n2CCOC1	none (no result: PI5P4K alpha inh)
COc1ccccc1-n1cnnc1SCC(=O)NCc1cccs1	none
Cc1ccc(C(=O)O)cc1-c1ccc(C=C2C(=O)c3ccccc3C2=O)o1	Pol kappa inh-1 79.4µM, Pol eta inh-1 7.94µM, POLI inh inconclusive, Pol beta inh 31.6µM | Pol iota confirm 42.3 | Pol eta inh-2 26.9

Source: PubChem
